# In PubChem BioAssay (EPA / NIEHS):
# Values joined by “and” are separate entries in the source; they are usually repeats but may differ in a detail not shown here. Equal values may be shown once. Records with an inconclusive call do not appear. The source holds several records for some structures; these can differ, active in one and inactive in another. Active and inactive are the calls of the source. Rule for the calls, unless noted: active = hit-call score of the fitted dose curve at least 0.9, where 1 is the maximum; inconclusive = response in the unintended direction; inactive = score below 0.9.
# Assays:
# [1] = target: Hepatocyte nuclear factor 6 (Homo sapiens) (UniProt Q9UBC0); assay: ATG_HNF6_CIS: Attagene CIS-FACTORIAL HepG2 Assay for human Hepatocyte Nuclear Factor 6 (HNF6) (AID 2282952; active = hit-call score of the fitted dose curve at least 0.9, where 1 is the maximum; inactive = score below 0.9); details: HepG2 Attagene cis-factorial HNF6 reporter transcription; actives raise or lower the signal
# Sequence of Hepatocyte nuclear factor 6 (Homo sapiens) (Q9UBC0 whole entry, looked up): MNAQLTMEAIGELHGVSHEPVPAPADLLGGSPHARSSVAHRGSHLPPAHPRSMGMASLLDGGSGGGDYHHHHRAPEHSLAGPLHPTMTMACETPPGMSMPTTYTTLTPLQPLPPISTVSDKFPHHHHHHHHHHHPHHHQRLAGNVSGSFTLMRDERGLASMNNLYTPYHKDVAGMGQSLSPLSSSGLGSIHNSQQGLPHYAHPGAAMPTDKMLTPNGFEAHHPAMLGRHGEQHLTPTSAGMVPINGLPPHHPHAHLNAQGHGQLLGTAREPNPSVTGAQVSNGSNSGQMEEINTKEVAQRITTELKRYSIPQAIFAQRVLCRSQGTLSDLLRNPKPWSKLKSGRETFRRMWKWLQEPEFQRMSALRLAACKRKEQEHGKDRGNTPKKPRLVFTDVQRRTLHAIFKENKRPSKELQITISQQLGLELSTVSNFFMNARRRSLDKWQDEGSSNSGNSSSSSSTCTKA
# Procedure, shortened: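 Activity values derive from bidirectional fitting against DMSO of reporter mRNA levels, measured by capillary electrophoresis of labelled RT-PCR products from HepG2 cells exposed 24 h.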
# [2] = ATG_MRE_CIS: Attagene CIS-FACTORIAL HepG2 Assay for human Metal Responsive Element (MRE) (AID 2282954; active = hit-call score of the fitted dose curve at least 0.9, where 1 is the maximum; inactive = score below 0.9); details: HepG2 MRE cis-reporter transcription, Attagene multiplex; actives raise or lower the signal
# Procedure, shortened: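 Cells were transfected with cis-promoter reporter transcription units, then dosed for 24 h. RNA was reverse-transcribed, amplified, fluorescently labelled and resolved by capillary electrophoresis, and activity was fitted in both directions relative to DMSO.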
# [3] = target: Paired box protein Pax-6 (Homo sapiens) (UniProt P26367); assay: ATG_Pax6_CIS: Attagene CIS-FACTORIAL HepG2 Assay for human Paired Box 6 (PAX6) (AID 2282956; active = hit-call score of the fitted dose curve at least 0.9, where 1 is the maximum; inactive = score below 0.9); details: HepG2 CIS-FACTORIAL PAX6 reporter transcription, RNA readout; actives raise or lower the signal
# Sequence of Paired box protein Pax-6 (Homo sapiens) (P26367 whole entry, looked up): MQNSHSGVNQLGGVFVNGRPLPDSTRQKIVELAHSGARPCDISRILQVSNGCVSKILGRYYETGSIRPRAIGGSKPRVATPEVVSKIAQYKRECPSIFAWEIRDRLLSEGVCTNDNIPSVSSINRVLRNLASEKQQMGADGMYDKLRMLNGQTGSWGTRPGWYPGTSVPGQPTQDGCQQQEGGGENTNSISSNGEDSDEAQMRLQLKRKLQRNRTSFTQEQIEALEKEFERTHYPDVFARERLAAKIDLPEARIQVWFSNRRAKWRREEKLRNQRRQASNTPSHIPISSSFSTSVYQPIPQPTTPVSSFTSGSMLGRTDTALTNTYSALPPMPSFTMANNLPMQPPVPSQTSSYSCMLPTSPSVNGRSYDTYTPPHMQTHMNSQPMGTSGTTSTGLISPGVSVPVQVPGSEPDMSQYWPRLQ
# Procedure, shortened: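 Values derive from bidirectional curve fitting of reporter mRNA signal relative to DMSO. HepG2 cells bearing transfected cis-regulated MRTUs were exposed for 24 h; transcripts were read by RT-PCR and capillary electrophoresis.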
# [4] = ATG_RORE_CIS: Attagene CIS-FACTORIAL HepG2 Assay for human RAR-related Orphan Receptor Element (RORE) (AID 2282959; active = hit-call score of the fitted dose curve at least 0.9, where 1 is the maximum; inactive = score below 0.9); details: HepG2 Attagene cis-factorial RORE reporter, mRNA; actives raise or lower the signal
# Procedure, shortened: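 Measured here: transcript induction of a cis-regulated reporter in HepG2 cells transiently transfected via FuGene 6. After 24 h, RNA was processed by RT-PCR and fluorescent capillary electrophoresis; DMSO defined baseline activity.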
# [5] = target: Hepatocyte nuclear factor 4-alpha (Homo sapiens) (UniProt P41235); assay: ATG_HNF4a_TRANS: Attagene TRANS-FACTORIAL HepG2 Assay for human Hepatocyte Nuclear Factor 4 alpha (HNF4a) (AID 2282982); details: HepG2 HNF4a transactivation reporter, mRNA readout
# Sequence of Hepatocyte nuclear factor 4-alpha (Homo sapiens) (P41235 whole entry, looked up, the tested form may be a part): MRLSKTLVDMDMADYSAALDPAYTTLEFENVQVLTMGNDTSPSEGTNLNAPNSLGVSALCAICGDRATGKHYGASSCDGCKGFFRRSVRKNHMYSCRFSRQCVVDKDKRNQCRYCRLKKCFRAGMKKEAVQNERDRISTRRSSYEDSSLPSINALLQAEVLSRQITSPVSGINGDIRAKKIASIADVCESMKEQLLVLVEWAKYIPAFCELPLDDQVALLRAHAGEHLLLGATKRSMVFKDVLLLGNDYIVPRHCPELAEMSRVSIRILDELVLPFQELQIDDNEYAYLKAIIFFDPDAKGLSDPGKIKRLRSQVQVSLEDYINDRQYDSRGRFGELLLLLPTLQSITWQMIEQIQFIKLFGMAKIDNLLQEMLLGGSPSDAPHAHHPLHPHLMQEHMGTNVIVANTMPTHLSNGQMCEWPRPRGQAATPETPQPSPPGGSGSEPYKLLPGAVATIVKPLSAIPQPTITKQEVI
# Procedure, shortened: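 In this trans-factorial format, a chimeric HNF4a-GAL4 fusion drives a GAL4-UAS reporter in transfected HepG2 liver cells. After 24 h treatment, reporter mRNA induction is measured by RT-PCR with capillary electrophoresis, relative to DMSO.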
# [6] = ATG_M_06_TRANS: Attagene TRANS-FACTORIAL HepG2 Assay for M06 Transcription Factor (Internal Marker) (AID 2282983); details: HepG2 Attagene TRANS M06 internal marker reporter
# Procedure, shortened: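 In this multiplexed HepG2 system, compounds are incubated 24 h with cells carrying GAL4-UAS reporter units. Reporter RNA is amplified and resolved by capillary electrophoresis, and induction is scored against DMSO.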
# [7] = ATG_NF_kB_CIS: Attagene CIS-FACTORIAL HepG2 Assay for human Nuclear Factor Kappa B (NF-kB) (AID 2282991; active = hit-call score of the fitted dose curve at least 0.9, where 1 is the maximum; inactive = score below 0.9); details: HepG2 Attagene cis-factorial NF-kB reporter mRNA; actives raise or lower the signal
# Procedure, shortened: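 After 24 h compound incubation, transfected HepG2 cells yield total RNA; reporter cDNA is PCR-amplified, end-labelled with 6-FAM, HpaI-digested and analysed on a genetic analyser. Endogenous factor activity, DMSO-referenced bidirectional fit.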
# [8] = target: human Peroxisome Proliferator-activated Receptor alpha (PPARa), PPARA (gene 5465) (UniProt Q07869); assay: ATG_PPARa_TRANS: Attagene TRANS-FACTORIAL HepG2 Assay for human Peroxisome Proliferator-activated Receptor alpha (PPARa) (AID 2283001)
# Sequence of human Peroxisome Proliferator-activated Receptor alpha (PPARa), PPARA (gene 5465) (Q07869 whole entry, looked up): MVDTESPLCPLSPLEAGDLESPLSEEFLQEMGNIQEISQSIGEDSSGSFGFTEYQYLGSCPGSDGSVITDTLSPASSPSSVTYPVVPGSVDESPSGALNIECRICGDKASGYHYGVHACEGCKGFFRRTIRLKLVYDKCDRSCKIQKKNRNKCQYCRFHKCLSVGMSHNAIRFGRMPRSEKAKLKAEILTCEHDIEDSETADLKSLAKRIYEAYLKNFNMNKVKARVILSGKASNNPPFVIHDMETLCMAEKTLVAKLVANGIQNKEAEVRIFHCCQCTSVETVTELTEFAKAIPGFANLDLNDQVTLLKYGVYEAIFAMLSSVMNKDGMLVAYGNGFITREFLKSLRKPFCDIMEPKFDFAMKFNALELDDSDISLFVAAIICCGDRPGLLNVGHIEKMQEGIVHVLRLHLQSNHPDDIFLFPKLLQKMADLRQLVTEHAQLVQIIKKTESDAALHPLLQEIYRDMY
# Procedure, shortened: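 Cells (HepG2) are transfected with multiple reporter transcription units, exposed to chemical for 24 h, then total RNA is reverse-transcribed and amplified. Labelled products are quantified by capillary electrophoresis; induction is referenced to DMSO.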
# [9] = target: Peroxisome proliferator-activated receptor gamma (Homo sapiens) (UniProt P37231); assay: ATG_PPARg_TRANS: Attagene TRANS-FACTORIAL HepG2 Assay for human Peroxisome Proliferator-activated Receptor-gamma (PPARg) (AID 2283007)
# Sequence of Peroxisome proliferator-activated receptor gamma (Homo sapiens) (P37231 whole entry, looked up, the tested form may be a part): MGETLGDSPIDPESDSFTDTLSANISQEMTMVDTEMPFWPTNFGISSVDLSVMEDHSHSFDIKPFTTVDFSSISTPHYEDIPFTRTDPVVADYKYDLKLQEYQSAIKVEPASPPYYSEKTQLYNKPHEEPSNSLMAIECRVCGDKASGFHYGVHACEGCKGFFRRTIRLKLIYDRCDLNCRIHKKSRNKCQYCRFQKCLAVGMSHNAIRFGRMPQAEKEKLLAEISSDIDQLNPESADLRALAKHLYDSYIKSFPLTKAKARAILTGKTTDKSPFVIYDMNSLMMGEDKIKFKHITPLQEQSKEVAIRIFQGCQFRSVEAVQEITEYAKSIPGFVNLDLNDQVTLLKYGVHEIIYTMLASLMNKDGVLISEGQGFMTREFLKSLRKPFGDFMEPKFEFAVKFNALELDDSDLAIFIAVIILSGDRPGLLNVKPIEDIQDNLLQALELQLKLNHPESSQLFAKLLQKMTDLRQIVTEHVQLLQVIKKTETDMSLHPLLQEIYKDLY
# Procedure, shortened: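 Liver-derived HepG2 cells expressing an exogenous NR-Gal4 chimera alongside GAL4-UAS reporter genes; 24 h exposure. Fluorescence of reporter RT-PCR products, separated by capillary electrophoresis, gives mRNA induction relative to DMSO.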
# [10] = target: human Retinoid X Receptor beta (RXRb), RXRB (gene 6257) (UniProt P28702); assay: ATG_RXRb_TRANS: Attagene TRANS-FACTORIAL HepG2 Assay for human Retinoid X Receptor beta (RXRb) (AID 2283013)
# Sequence of human Retinoid X Receptor beta (RXRb), RXRB (gene 6257) (P28702 whole entry, looked up, the tested form may be a part): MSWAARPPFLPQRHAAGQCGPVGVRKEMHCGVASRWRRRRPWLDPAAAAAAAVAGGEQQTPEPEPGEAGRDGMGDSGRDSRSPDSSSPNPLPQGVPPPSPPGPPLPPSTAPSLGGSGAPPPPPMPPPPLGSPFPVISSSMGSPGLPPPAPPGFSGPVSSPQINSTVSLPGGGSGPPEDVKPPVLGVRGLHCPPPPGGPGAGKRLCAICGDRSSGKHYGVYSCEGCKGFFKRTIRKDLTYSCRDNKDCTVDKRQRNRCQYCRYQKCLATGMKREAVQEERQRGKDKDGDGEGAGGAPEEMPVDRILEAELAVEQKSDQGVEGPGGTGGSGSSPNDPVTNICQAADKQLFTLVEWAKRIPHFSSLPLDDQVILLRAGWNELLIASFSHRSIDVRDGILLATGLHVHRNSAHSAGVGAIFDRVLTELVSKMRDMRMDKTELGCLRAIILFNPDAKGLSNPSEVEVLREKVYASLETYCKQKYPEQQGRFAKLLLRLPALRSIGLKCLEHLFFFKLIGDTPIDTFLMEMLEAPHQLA
# Procedure, shortened: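 Chimeric receptor-Gal4 activity was assessed in transiently transfected human HepG2 cells after 24 h exposure. Transcripts from GAL4-UAS reporters were quantified by fluorescent RT-PCR and capillary electrophoresis, with DMSO as negative control and baseline.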
# [11] = ATG_M_61_CIS: Attagene CIS-FACTORIAL HepG2 Assay for M61 Transcription Factor (Internal Marker) (AID 2282937; active = hit-call score of the fitted dose curve at least 0.9, where 1 is the maximum; inactive = score below 0.9); details: HepG2 Attagene CIS-FACTORIAL M61 internal marker reporter; actives raise or lower the signal
# Procedure, shortened: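 Using transiently transfected HepG2 liver cells, reporter transcript levels were assessed 24 h post-dosing by RT-PCR and capillary electrophoresis. Changes in either direction were fitted relative to DMSO controls.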
# [12] = ATG_GRE_CIS: Attagene CIS-FACTORIAL HepG2 Assay for human Glucocorticoid Response Elements (GRE) (AID 2282947; active = hit-call score of the fitted dose curve at least 0.9, where 1 is the maximum; inactive = score below 0.9); details: HepG2 GRE cis-reporter, Attagene multiplex mRNA; actives raise or lower the signal
# Procedure, shortened: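 Cells (HepG2) bearing transfected cis-promoter reporter transcription units were treated with chemical for 24 hours. Reporter mRNA was measured via RT-PCR with capillary electrophoresis, and activity was fitted in both directions relative to DMSO.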
# [13] = target: Nuclear receptor subfamily 1 group I member 2 (Homo sapiens) (UniProt O75469); assay: ATG_PXR_TRANS: Attagene TRANS-FACTORIAL HepG2 Assay for human Pregnane X Receptor (PXR) (AID 2283008)
# Sequence of Nuclear receptor subfamily 1 group I member 2 (Homo sapiens) (O75469 whole entry, looked up, the tested form may be a part): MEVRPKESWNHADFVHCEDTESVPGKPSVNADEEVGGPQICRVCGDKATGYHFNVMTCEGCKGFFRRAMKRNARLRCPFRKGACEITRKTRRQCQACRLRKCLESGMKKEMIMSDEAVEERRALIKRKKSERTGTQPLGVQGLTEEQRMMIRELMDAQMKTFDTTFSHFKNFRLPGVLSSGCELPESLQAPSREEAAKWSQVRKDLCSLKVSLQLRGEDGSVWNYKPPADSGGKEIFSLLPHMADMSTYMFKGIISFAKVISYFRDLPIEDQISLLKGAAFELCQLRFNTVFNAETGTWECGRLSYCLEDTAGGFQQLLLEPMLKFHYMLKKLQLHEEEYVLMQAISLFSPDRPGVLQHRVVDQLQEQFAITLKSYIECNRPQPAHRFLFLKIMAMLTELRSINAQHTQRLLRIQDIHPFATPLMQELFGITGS
# Procedure, shortened: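 Transient HepG2 transfectants carrying multiplexed reporter transcription units; PXR activity read through a Gal4 chimera. 24 h exposure. RT-PCR/CE fluorescence; upward curve fit referenced to DMSO.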
# [14] = ATG_PBREM_CIS: Attagene CIS-FACTORIAL HepG2 Assay for human Phenobarbital-responsive Enhancer Module (PBREM) (AID 2282955; active = hit-call score of the fitted dose curve at least 0.9, where 1 is the maximum; inactive = score below 0.9); details: HepG2 PBREM cis-reporter, Attagene multiplexed transcription; actives raise or lower the signal
# Procedure, shortened: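 Readout: reporter mRNA, fluorescent RT-PCR fragments separated by capillary electrophoresis. System: HepG2 transiently transfected with cis-regulated reporter units. Exposure: 24 h. Analysis: bidirectional, DMSO baseline.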
# [15] = target: Myc proto-oncogene protein (Homo sapiens) (UniProt P01106); assay: ATG_Myc_CIS: Attagene CIS-FACTORIAL HepG2 Assay for human Myelocytomatosis (Myc) Proto-Oncogene Transcription Factor (AID 2282990; active = hit-call score of the fitted dose curve at least 0.9, where 1 is the maximum; inactive = score below 0.9); details: HepG2, Attagene cis-reporter transcription factor activity; actives raise or lower the signal
# Sequence of Myc proto-oncogene protein (Homo sapiens) (P01106 whole entry, looked up): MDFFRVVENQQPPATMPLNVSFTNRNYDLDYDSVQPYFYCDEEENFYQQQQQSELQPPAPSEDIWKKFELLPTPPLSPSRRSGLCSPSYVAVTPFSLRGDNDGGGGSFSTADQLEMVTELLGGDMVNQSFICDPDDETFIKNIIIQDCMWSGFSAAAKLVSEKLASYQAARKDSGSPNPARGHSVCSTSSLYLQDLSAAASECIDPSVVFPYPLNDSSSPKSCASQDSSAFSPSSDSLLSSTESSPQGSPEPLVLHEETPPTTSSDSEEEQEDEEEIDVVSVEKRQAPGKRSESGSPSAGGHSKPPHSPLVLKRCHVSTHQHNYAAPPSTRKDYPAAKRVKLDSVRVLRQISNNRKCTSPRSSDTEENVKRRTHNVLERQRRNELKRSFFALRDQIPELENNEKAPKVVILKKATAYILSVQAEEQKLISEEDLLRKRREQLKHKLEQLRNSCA
# Procedure, shortened: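 Multiplexed cis-reporter transcription in HepG2 cells after 24 h chemical treatment. Reporter mRNA measured by RT-PCR and capillary electrophoresis fluorescence; activity fitted bidirectionally against DMSO control.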
# [16] = target: Cellular tumor antigen p53 (Homo sapiens) (UniProt P04637); assay: TOX21_p53_BLA_p2_ratio: Tox21 HCT-116 p53 Agonism Beta-lactamase Assay, Ratio, Phase 2 (AID 2283592)
# Sequence of Cellular tumor antigen p53 (Homo sapiens) (P04637 whole entry, looked up): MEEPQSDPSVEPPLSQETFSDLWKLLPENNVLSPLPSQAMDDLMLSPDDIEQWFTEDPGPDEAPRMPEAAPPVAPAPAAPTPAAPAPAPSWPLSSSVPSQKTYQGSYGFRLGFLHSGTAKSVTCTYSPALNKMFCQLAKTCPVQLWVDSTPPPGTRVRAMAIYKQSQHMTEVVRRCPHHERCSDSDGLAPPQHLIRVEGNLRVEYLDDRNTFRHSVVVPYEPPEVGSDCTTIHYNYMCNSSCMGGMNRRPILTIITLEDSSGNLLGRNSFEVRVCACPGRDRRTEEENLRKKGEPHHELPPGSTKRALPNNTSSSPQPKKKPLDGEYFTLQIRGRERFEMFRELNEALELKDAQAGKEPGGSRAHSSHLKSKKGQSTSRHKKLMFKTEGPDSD
# Procedure, shortened: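 Ratio endpoint: beta-lactamase cleavage of CCF4-AM, blue (460 nm) over green (530 nm). HCT116 reporter line; 16 h treatment, 37C; substrate 2 h RT.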
# [17] = target: Cellular tumor antigen p53 (Homo sapiens) (UniProt P04637); assay: TOX21_p53_BLA_p3_ratio: Tox21 HCT-116 p53 Agonism Beta-lactamase Assay, Ratio, Phase 3 (AID 2283596)
# Procedure, shortened: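 Cells were seeded at 4000/well, rested 5 h at 37C, then dosed with DMSO compound solutions (217-fold dilution) for 16 h. CCF4-AM substrate was loaded for 2 h at room temperature, and the 460/530 nm emission ratio was fitted for gain of signal versus DMSO.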
# [18] = target: Cellular tumor antigen p53 (Homo sapiens) (UniProt P04637); assay: TOX21_p53_BLA_p5_ratio: Tox21 HCT-116 p53 Agonism Beta-lactamase Assay, Ratio, Phase 5 (AID 2283599)
# Procedure, shortened: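 HCT-116 cells carrying a p53-inducible beta-lactamase reporter were seeded at 4000 cells/well and dosed after 5 h with compound in DMSO (217-fold dilution). After 16 h at 37C, CCF4-AM substrate was added for 2 h, and the 460/530 nm emission ratio was scored as gain-of-signal versus DMSO.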
# [19] = TOX21_p53_BLA_p5_viability: Viability Assessment in the Tox21 HCT-116 p53 Agonism Beta-lactamase Assay, Phase 5 (AID 2283600)
# Procedure, shortened: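 Luciferase-coupled ATP quantitation of cells treated for 16 h (37C, 5% CO2) with test chemicals delivered in DMSO via a 217-fold dilution; 4000 cells/well; reagent incubated 30 min at room temperature before luminescence reading.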
# [20] = target: Cellular tumor antigen p53 (Homo sapiens) (UniProt P04637); assay: TOX21_p53_BLA_p4_ratio: Tox21 HCT-116 p53 Agonism Beta-lactamase Assay, Ratio, Phase 4 (AID 2283601)
# Procedure, shortened: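 HCT116 cells carrying an inducible beta-lactamase reporter were plated at 4000 cells/well, rested 5 h, then exposed to compounds in DMSO (217-fold dilution) for 16 h at 37C. CCF4-AM substrate was loaded 2 h at room temperature; 460/530 nm emission ratio scored gain-of-signal versus DMSO.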
structure (smiles),measurement,setting,value
Nc1ccc(-c2ccc(N)c(N)c2)cc1N,outcome,[1],inactive
same,outcome,[2],inactive
same,outcome,[3],inactive
same,outcome,[4],inactive
same,outcome,[5],inactive
same,outcome,[6],inactive
same,outcome,[7],inactive
same,outcome,[8],inactive
same,outcome,[9],inactive
same,outcome,[10],inactive
CCCCOP(=O)(O)OCCCC,outcome,[11],inactive
same,outcome,[12],inactive
same,outcome,[2],inactive
same,outcome,[3],inactive
same,outcome,[4],inactive
same,outcome,[5],inactive
same,outcome,[6],inactive
same,outcome,[7],inactive
same,outcome,[8],inactive
same,outcome,[9],inactive
same,outcome,[13],inactive
O=C1C(Cl)=C(Cl)C(=O)C(Cl)=C1Cl,outcome,[11],inactive
same,outcome,[12],inactive
same,outcome,[1],inactive
same,outcome,[14],inactive
same,AC50,[3],132 µM (active)
same,outcome,[4],inactive
same,outcome,[5],inactive
same,outcome,[6],inactive
same,outcome,[15],inactive
same,AC50,[7],34.6 µM (active)
same,outcome,[8],inactive
same,outcome,[9],inactive
same,outcome,[13],inactive
same,outcome,[10],inactive
same,AC50,[16],13.7 µM (active)
same,outcome,[16],inactive
same,AC50,[17],4.93 µM (active)
same,outcome,[17],inactive
same,AC50,[18],15.4 µM (active) and 34.8 µM (active)
same,AC50,[19],57.6 µM (active) and 56.4 µM (active)
same,AC50,[20],84.7 µM (active)
same,outcome,[20],inactive
C=CCc1ccc(OC(=O)Cc2ccccc2)c(OC)c1,outcome,[11],inactive
same,outcome,[12],inactive
same,outcome,[1],inactive
same,outcome,[2],inactive
same,outcome,[14],inactive
same,outcome,[3],inactive
same,outcome,[5],inactive
same,outcome,[6],inactive
same,AC50,[7],114 µM (active)
same,AC50,[9],19 µM (active)
same,AC50,[13],11.8 µM (active)
same,outcome,[10],inactive
same,outcome,[16],inactive
same,outcome,[19],inactive
